IDE exosite FP: exo-site inhibitors of human IDE, primary screen, biochemical, fluorescence anisotropy, probe displacement; Insulin-degrading enzyme (Homo sapiens), P14735; AID 1259349, 2017; 6.3% of 17,000 active; z-score at 20 µM; purified IDE, FL-6b probe fluorescence polarization; active compounds read low;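 active = z-score of -3 or lower, meaning strong loss of probe binding signal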;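 note: His-tagged human IDE residues 42-1019 made in E. coli with 30 nM FL-6b probe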
Target sequence (P14735 42-1019 limits assumed): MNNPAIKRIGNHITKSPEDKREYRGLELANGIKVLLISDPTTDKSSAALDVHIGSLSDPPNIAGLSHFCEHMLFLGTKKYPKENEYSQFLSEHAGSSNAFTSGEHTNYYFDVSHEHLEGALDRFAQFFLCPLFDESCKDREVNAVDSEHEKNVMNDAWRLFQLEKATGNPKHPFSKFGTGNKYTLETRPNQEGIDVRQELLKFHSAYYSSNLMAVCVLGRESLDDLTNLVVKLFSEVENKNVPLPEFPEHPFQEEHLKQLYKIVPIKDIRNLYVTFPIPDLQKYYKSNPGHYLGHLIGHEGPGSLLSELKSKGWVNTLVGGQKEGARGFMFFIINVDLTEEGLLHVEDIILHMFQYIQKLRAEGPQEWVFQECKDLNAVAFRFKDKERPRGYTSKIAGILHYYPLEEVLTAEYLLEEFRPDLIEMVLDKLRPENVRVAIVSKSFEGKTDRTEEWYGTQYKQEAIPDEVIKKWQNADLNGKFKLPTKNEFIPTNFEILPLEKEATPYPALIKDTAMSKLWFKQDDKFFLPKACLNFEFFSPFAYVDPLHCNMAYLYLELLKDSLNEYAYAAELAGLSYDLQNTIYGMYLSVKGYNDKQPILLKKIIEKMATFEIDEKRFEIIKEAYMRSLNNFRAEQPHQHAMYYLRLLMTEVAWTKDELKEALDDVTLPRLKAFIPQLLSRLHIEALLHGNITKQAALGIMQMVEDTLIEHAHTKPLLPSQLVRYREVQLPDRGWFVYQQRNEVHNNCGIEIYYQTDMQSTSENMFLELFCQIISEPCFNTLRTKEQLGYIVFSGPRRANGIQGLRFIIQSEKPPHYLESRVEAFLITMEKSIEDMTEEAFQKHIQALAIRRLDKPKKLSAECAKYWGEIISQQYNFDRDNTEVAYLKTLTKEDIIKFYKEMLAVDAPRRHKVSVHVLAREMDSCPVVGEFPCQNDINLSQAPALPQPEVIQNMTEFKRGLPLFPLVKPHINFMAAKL
An asterisk follows results filed as active. The full list was thinned out, with hits kept by preference.

Results for CN(C[C@@H]1[C@@H](c2ccccc2)[C@H](CO)N1CC1CC1)C(=O)c1cccc(F)c1 ?
IDE exosite FP: 1.7

Results for Cc1ccc(-c2ccc([C@H]3[C@@H](CO)N4CCCCN(Cc5cncnc5)C[C@H]34)cc2)cc1 ?
IDE exosite FP: -0.174

What do the screens show for `O=C(C1CCOCC1)N1CC(=O)N2[C@H](CO)[C@H](c3ccc(-c4ccccc4F)cc3)[C@H]2C1`?
IDE exosite FP: -7.59*

What do the screens show for `CN1C(=O)c2cc(NC(=O)Cc3cccs3)ccc2OC[C@H]2O[C@@H](CC(=O)NCCCN3CCOCC3)CC[C@H]21`?
IDE exosite FP: 0.0604

Results for COc1ccc(-c2ccc(C3[C@@H]4CN(S(=O)(=O)c5ccccc5C)C[C@H]3N4)cc2)cc1 (some centres not stated) ?
IDE exosite FP: -0.842

How did Cc1ccc(S(=O)(=O)N2C[C@@H]3N[C@H](C2)C3c2ccc(-c3ccncc3)cc2)cc1 (some centres not stated) do in these assays?
IDE exosite FP: 0.531

What do the screens show for `O=C(Nc1ccccc1F)N1CC(=O)N2[C@H](CO)[C@@H](c3ccc(-c4ccccc4)cc3)[C@@H]2C1`?
IDE exosite FP: -6.04*

How did CC(C)C#Cc1ccc([C@H]2[C@@H](CO)N3C(=O)CN(C(=O)c4ccccn4)C[C@H]23)cc1 do in these assays?
IDE exosite FP: 0.18

How did CCC(=O)N1CCCCN2[C@H](CO)[C@@H](c3ccc(/C=C/c4ccccc4)cc3)[C@@H]2C1 do in these assays?
IDE exosite FP: -4.48*

How did COc1ccccc1-c1ccccc1[C@H]1[C@@H](CO)N(C(=O)CN(C)C)[C@H]1C#N do in these assays?
IDE exosite FP: 0.748

Results for CCCC#Cc1ccc([C@@H]2[C@H](CO)N3CCCCN(S(=O)(=O)CC)C[C@@H]23)cc1 ?
IDE exosite FP: -3.04*

What do the screens show for `CN(C)C(=O)c1ccc(-c2ccc([C@@H]3[C@H]4CN(C(=O)C5CCC5)CC(=O)N4[C@H]3CO)cc2)cc1`?
IDE exosite FP: 2.96

What do the screens show for `O=C(c1ccccc1F)N1CC(=O)N2[C@H](CO)[C@@H](c3ccc(C#Cc4ccc(F)cc4)cc3)[C@@H]2C1`?
IDE exosite FP: 1.44

Results for CN1C(=O)c2cc(NC(=O)Cc3cccs3)ccc2OC[C@@H]2O[C@@H](CC(=O)NCCCN3CCOCC3)CC[C@H]21 ?
IDE exosite FP: -1.04

How did CCCNC(=O)N1CC(=O)N2[C@H](CO)[C@@H](c3ccc(-c4ccc(F)cc4)cc3)[C@@H]2C1 do in these assays?
IDE exosite FP: 0.15

What do the screens show for `O=S(=O)(c1ccccc1)N1CCCCN2[C@H](CO)[C@H](c3ccc(-c4cncnc4)cc3)[C@H]2C1`?
IDE exosite FP: 2.76

What do the screens show for `OC[C@@H]1[C@H](c2ccc(-c3ccccc3)cc2)[C@@H]2CN(Cc3ccccn3)CCCCN12`?
IDE exosite FP: -3.03*

How did CCCNC(=O)N1[C@H](CO)[C@H](c2ccccc2C2=CCCC2)[C@@H]1C#N do in these assays?
IDE exosite FP: 1.89

Results for N#C[C@@H]1[C@H](c2ccc(C#Cc3ccccc3F)cc2)[C@H](CO)N1C(=O)C1CCC1 ?
IDE exosite FP: 3.58

How did C/C=C/c1ccc([C@H]2[C@@H](CO)N3C(=O)CN(C(=O)Nc4ccc(F)cc4)C[C@@H]23)cc1 do in these assays?
IDE exosite FP: 0.88

How did Cn1cnc(S(=O)(=O)N[C@@H]2CC[C@H](CC(=O)NCC3CCCCC3)O[C@H]2CO)c1 do in these assays?
IDE exosite FP: -1.1

What do the screens show for `O=C(c1cccnc1)N1CCCCN2[C@@H](CO)[C@@H](c3ccc(C#Cc4cccnc4)cc3)[C@@H]2C1`?
IDE exosite FP: 0.377

Results for CCC(=O)N1CC(=O)N2[C@H](CO)[C@@H](c3ccc(C#CCc4ccccc4)cc3)[C@@H]2C1 ?
IDE exosite FP: -0.778

How did OC[C@@H]1[C@H](c2ccc(-c3ccccc3)cc2)[C@H]2CN(Cc3ccccn3)CCCCN12 do in these assays?
IDE exosite FP: -0.236

Results for CCS(=O)(=O)N1CCCCN2[C@H](CO)[C@H](c3ccc(C#Cc4ccccn4)cc3)[C@@H]2C1 ?
IDE exosite FP: -0.0513

How did O=C(CN1CCOCC1)N[C@@H]1CC[C@@H](CCn2cc(C3CC3)nn2)O[C@@H]1CO do in these assays?
IDE exosite FP: -0.96

Results for N#C[C@@H]1[C@@H](c2ccc(C#Cc3ccccc3F)cc2)[C@@H](CO)N1C(=O)C1CCC1 ?
IDE exosite FP: 1.58

How did O=C(CN1CCOCC1)N1CCCCN2[C@H](C1)[C@H](c1ccc(C#Cc3ccccc3F)cc1)[C@@H]2CO do in these assays?
IDE exosite FP: -6.05*

How did COc1ccc(C#Cc2ccc([C@H]3[C@H]4CN(C(=O)Nc5ccccc5)CCCCN4[C@H]3CO)cc2)cc1 do in these assays?
IDE exosite FP: 1.31

Results for O=C(C1CC1)N1CC(=O)N2[C@H](CO)[C@H](c3ccc(-c4ccccc4F)cc3)[C@H]2C1 ?
IDE exosite FP: -7.85*

What do the screens show for `CC(=O)N1CCCCN2[C@H](CO)[C@@H](c3ccc(-c4ccc(C)cc4)cc3)[C@@H]2C1`?
IDE exosite FP: 1.54

Screening results from PubChem.
